# According to PubChem BioAssay (NCATS):
# Results filed as inconclusive are left out. A number with no mark means an inactive call. The source made the active and inactive calls. The call rests on the fitted dose curve; in most records, active means well fitted curve in the direction sought with a large enough effect; inconclusive means small, poorly fitted or top-dose-only effect, or another doubt; inactive means no such curve, though single readings can be large; an effect the other way counts as inactive or inconclusive.
# Test system: Zika virus NS2B-NS3 protease
# Assay: Primary screen GU AMC qHTS for Zika virus inhibitors (AID 1347154); further: nearly all actives have a fitted effect of over 70% in size;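 on activity change, negative = inhibition: 0% = no-inhibitor control and -100% = no-enzyme control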
# Settings: Zika NS2B-NS3 unlinked protease, AMC fluorogenic substrate; series mostly up to 54.1 µM; activity change, negative = inhibition: at the top concentration
# Method in brief: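 Unlinked Zika NS2B hydrophilic domain/NS3 protease domain noncovalent complex (25 nM final) in 10 mM Tris-HCl pH 8.0, 0.01% Tween 20, with AMC peptide substrate. Fluorescence (ex 340, em 450 nm) change over 15 min, room temperature; percent inhibition fitted to 4-parameter Hill equation.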
# Potency means the concentration at half of the fitted maximal effect.
SMILES,"activity change, negative = inhibition",Potency
OC[C@H]1O[C@@H](n2cnc3c2NC=NC[C@@H]3O)C[C@H]1O,-8.82%,–
Cc1ccccc1C(C(=O)NC1CCCCC1)N(C(=O)Cn1ccnc1C)c1cccc(F)c1 (stereo not drawn),-7.35%,–
CO[C@H]1C[C@@H]2CC[C@@H](C)[C@@](O)(O2)C(=O)C(=O)N2CCCC[C@@H]2C(=O)O[C@H]([C@H](C)C[C@@H]2CC[C@H](OC(=O)C(C)(CO)CO)[C@H](OC)C2)CC(=O)[C@H](C)C=C(C)[C@@H](O)[C@@H](OC)C(=O)[C@H](C)C[C@H](C)C=CC=CC=C1C,6.27%,–
O=C1NC(=O)C(=Cc2ccc(-c3ccc(F)cc3)o2)S1,-10.6%,–
C[C@H](NC(=O)C(=O)Nc1ccccc1C(C)(C)C)C(=O)N[C@@H](CC(=O)O)C(=O)COc1c(F)c(F)cc(F)c1F,4.16%,–
O=C(CCN1CCN(C(=O)OCc2cc(Cl)cc(Cl)c2)CC1)c1ccc2[nH]c(=O)oc2c1,11.3%,–
CC=C(C)C(=O)O[C@H]1C(C)=C[C@]23C(=O)[C@@H](C=C(CO)[C@@H](O)[C@]12O)[C@H]1[C@@H](C[C@H]3C)C1(C)C,-4.93%,–
CNC(=O)c1ccc2cc(C3(O)CCn4cncc43)ccc2c1 (stereo not drawn),11.1%,–
Cn1cc(C=C2C(=O)Nc3cccnc32)c2ccccc21,10.9%,–
O=c1[nH]cnc2c1ncn2[C@H]1CC[C@@H](CO)O1,6.55%,–
CC(C)(C)Cn1c(N)nc2ccc(-c3[nH]c(C(C)(C)C)nc3-c3ccc(F)cc3)nc21,–,10.8 µM (active)
CCOC(CN1C(=O)[C@](CC(=O)Nc2ccc(C)cc2)(NC(=O)Nc2ccc(C)cc2)c2ccccc21)OCC,-14.3%,–
O=C(Nc1ccccc1-c1cn2c(CN3CCNCC3)csc2n1)c1cnc2ccccc2n1,-8.48%,–
C=C1C(=O)OC2C=C(C)CCC=C(C)CCC12 (stereo not drawn),-10.1%,–
Cc1ccc(Nc2cc(-c3cccc(N4C(=O)c5ccccc5C4=O)c3)ncn2)cc1NS(C)(=O)=O,3.61%,–
COc1ccc(-n2c(C)c([N+](=O)[O-])c3ccc(O)cc32)cc1,2.69%,–
CC(C)(C)COc1ccc(-n2cc(C(=O)O)cn2)cc1C#N,-4.45%,–
O=C(N[C@@H](c1ccccc1)[C@@H]1CCCCN1)c1cccc(C(F)(F)F)c1Cl,-0.535%,–
CC(C)(C)c1cc(C(=O)O)c(NC(=O)Nc2ccc3[nH]ncc3c2)s1,-16.9%,–

SMILES,"activity change, negative = inhibition",Potency
CON=C(C(=O)N[C@@H]1C(=O)N2C(C(=O)OCOC(=O)C(C)(C)C)=C(C=Cc3scnc3C)CS[C@H]12)c1csc(N)n1,12.5%,–
O=c1cc(-c2ccccc2)oc2cc(O)c(O)c(O)c12,20.5%,–
O=C(OCC#CCSc1nnc(-c2cccc3ccccc23)o1)c1cc2ccccc2s1,-4.95%,–
Cc1cccc(Nc2nc(-c3ccncc3)cs2)c1,2.5%,–
O=c1cc(CN2CCOCC2)occ1OCCCCCSc1ccnc2cc(C(F)(F)F)ccc12,7.91%,–
COc1ccc2cccc(CCNC(C)=O)c2c1,5.42%,–
C=C1C(=O)OC(CCCCCCCC)C1C(=O)O (stereo not drawn),3.3%,–
CC(C)C(=O)Oc1ccc(CO)cc1[C@H](CCN(C(C)C)C(C)C)c1ccccc1,-2.22%,–
C=C1C(=O)[C@@]23C(CC[C@@H]1[C@H]2O)[C@@]12CO[C@]3(O)[C@@H](O)[C@@H]1C(C)(C)CC[C@@H]2O (stereo partly drawn),15.5%,–
Cc1ccc([C@@H]2O[C@H](CO)[C@@H](O)[C@H](O)[C@@H]2O)cc1Cc1ccc(-c2ccc(F)cc2)s1,7.91%,–
CC1(C)S[C@H]2[C@H](NC(=O)[C@@H](N)c3ccc(O)cc3)C(=O)N2[C@@H]1C(=O)O,5.98%,–
O=C(O)c1cc(-c2ccccc2)nc2ccccc12,–,inactive
C[C@]12CC[C@@H]3c4ccc(O)cc4CC[C@H]3[C@H]1C[C@@H](O)[C@H]2O,6.48%,–
CC(C)C(=O)Nc1ncc(-c2cc(C(F)F)nn2-c2c(Cl)cccc2Cl)s1,8.96%,–
O=c1c(O)c(-c2ccc(O)cc2)oc2cc(O)cc(O)c12,-10.5%,–
CCOc1ccc(Nc2nc(-c3c(C)nc4ccccn34)cs2)cc1,-0.812%,–
C[C@H]1[C@H](NC(=O)C(=NOC(C)(C)C(=O)O)c2csc(N)n2)C(=O)N1S(=O)(=O)O,-2.1%,–
CN(C[C@@H]1COCCO1)S(=O)(=O)Nc1ccc2ccc3ncc(-c4cnn(C)c4)cc3c(=O)c2c1,-6.88%,–

# Test system: Zika virus NS2B-NS3 protease (unlinked complex)
# Assay: Primary screen GU Rhodamine qHTS for Zika virus inhibitors: Unlinked NS2B-NS3 protease assay (AID 1347159); further: nearly all actives have a fitted effect of over 60% in size; on activity change, negative = inhibition: on the % scale 0 is the no-effect control and ±100 the full control effect
# Settings: Recombinant ZIKV NS2B-NS3 protease, Rhodamine110 substrate fluorescence; series mostly up to 107 µM; activity change, negative = inhibition: at the top concentration
# Method in brief: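 Compounds, tested up to 114 microM, were incubated for 15 minutes with 25 nM unlinked NS2B-NS3 protease at pH 8.0. Cleavage of 1.5 microM Rhodamine110 substrate was then followed by fluorescence for 15 minutes.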
SMILES,"activity change, negative = inhibition",Potency
Cc1ccccc1C(C(=O)NC1CCCCC1)N(C(=O)Cn1ccnc1C)c1cccc(F)c1 (stereo not drawn),4.53%,–
O=C(CCN1CCN(C(=O)OCc2cc(Cl)cc(Cl)c2)CC1)c1ccc2[nH]c(=O)oc2c1,–,44.7 µM (active)
CNC(=O)c1ccc2cc(C3(O)CCn4cncc43)ccc2c1 (stereo not drawn),7.5%,–
O=c1[nH]cnc2c1ncn2[C@H]1CC[C@@H](CO)O1,4.54%,–
CC(C)(C)Cn1c(N)nc2ccc(-c3[nH]c(C(C)(C)C)nc3-c3ccc(F)cc3)nc21,86.6%,–
O=C(Nc1ccccc1-c1cn2c(CN3CCNCC3)csc2n1)c1cnc2ccccc2n1,-19.3%,–
Cc1ccc(Nc2cc(-c3cccc(N4C(=O)c5ccccc5C4=O)c3)ncn2)cc1NS(C)(=O)=O,–,50.1 µM (active)
CC(C)(C)c1cc(C(=O)O)c(NC(=O)Nc2ccc3[nH]ncc3c2)s1,–,17.8 µM (active)
Cc1cccc(Nc2nc(-c3ccncc3)cs2)c1,42.7%,–
O=c1cc(CN2CCOCC2)occ1OCCCCCSc1ccnc2cc(C(F)(F)F)ccc12,0.535%,–
CC(C)C(=O)Oc1ccc(CO)cc1[C@H](CCN(C(C)C)C(C)C)c1ccccc1,33.3%,–
C=C1C(=O)[C@@]23C(CC[C@@H]1[C@H]2O)[C@@]12CO[C@]3(O)[C@@H](O)[C@@H]1C(C)(C)CC[C@@H]2O (stereo partly drawn),0%,–
O=C(O)c1cc(-c2ccccc2)nc2ccccc12,31.2%,–
CC(C)C(=O)Nc1ncc(-c2cc(C(F)F)nn2-c2c(Cl)cccc2Cl)s1,8.89%,–
CCOc1ccc(Nc2nc(-c3c(C)nc4ccccn34)cs2)cc1,1.76%,–
CN(C[C@@H]1COCCO1)S(=O)(=O)Nc1ccc2ccc3ncc(-c4cnn(C)c4)cc3c(=O)c2c1,-18.1%,–
